In paper PMC12864922, “TDP-43 directly inhibits mRNA accumulation in neurites through modulation of mRNA stability”:
Whole data set: some 9,900 sequences, median “r (bound/input frequency ratio)” near 0.7, cut for the highest 2% near 6.5. The sample holds the highest values, similar sequences and a random draw of the others, so the mix is not that of the screen.

B1: ENSMUSG00000029636.126|Wasf3 (ssRNA)
RNA: GGGAGUUCUACAGUCCGACGAUCGCUUCGAUAUCCGCAUGCUAUCACUUUCAUGGCUAGCCCUGAUAGCGUUGGGCACCAGUUAGCCAGGCCAUGUUCAAGCUGCCUAGAGUCUGCAGAGCUUGCAUGGCAGAGCGGCCGCAUCUGGUUCCCUCCUACUCCACCCAGUGGAAAAGAGACCUCCACGUUUUAUUUUCUGGGAUCCCUGCUCCUCUGUUCACCAGGGAGUGAGCACAGGUCAGCACCUCACCCCCCUUGCUCUGAAUCAUGGAAGCUUGGCUUUAGCUGAGAGAUGCCACCAGCUCUCUUGCGGUCGCACUAGUGUGGAAUUCUCGGGUGUCAAGG
B2: ENSMUSG00000038916.65|Soga3 (ssRNA)
RNA: GGGAGUUCUACAGUCCGACGAUCGCUUCGAUAUCCGCAUGCUAACCUUUCUUUGUUUUGCACUCUUGAGUCAUAGUUGACUGGCUGACUGUGAAAAAUGGACAAAGUCUCAUAAUUAUUCUGUAGGAAUUGAGUAUUAUUUUACACCUGGAAAAUUUCAGCUGGUUGCAUUUUCAAAUUCAUGUAGAGGCAUUAAUUAUAAGUCAAUGUAGAUGAUUUAUAAAUUAUCUCUGUUAUAAAUUAUGUAGAUUUGUAAGCAUGCUGUUACUCAUGUUAGACAAAAAGGAAAACAUCAAUGUCUAAUCUCUUGCGGUCGCACUAGUGUGGAAUUCUCGGGUGUCAAGG
B3: ENSMUSG00000061578.1302|Ksr2 (ssRNA)
RNA: GGGAGUUCUACAGUCCGACGAUCGCUUCGAUAUCCGCAUGCUAGGGAUUGGCUGUAGUUAAUUAAAAGCACCUGUCUCUGUCAUCUCUGCACCCAACUGAAUCUCCCACCCUCAAGUGUACCUCUCAGGAUAUCCCCAGGCACACGAAGAUGGAAUGGAAAGCCAGUGGGUAUCUCCCACCCACUUAGAUGCUGAUGGCCUGGGACUAUAAACAGGGACAGUUGGGUCUCCUAAGGAAUAGCUUCCAGGUCCAGGAUGCUGGCAUCUCCCAGAGAGAACUCCAUCCCCUGACCACCAAGGCCUCUCUUGCGGUCGCACUAGUGUGGAAUUCUCGGGUGUCAAGG
B4: ENSMUSG00000061578.924|Ksr2 (ssRNA)
RNA: GGGAGUUCUACAGUCCGACGAUCGCUUCGAUAUCCGCAUGCUACAUGAGCCCAGAUAGUCAAAGACUUCAGCACAAGGGUGUUUAGAGUAGGCAGUGUGGAAGUAUCAAUAAGGUUAUUGAGAUGAGGAUUUAGAAAGAUCCAUGUAUAAAAGGUCUAGAAGGAUGAAGAUCUAAAACAAGAAGACUGCAUGUUAACGCUCCUGCCACUGUUGCCCCUUCCUUUACCCUUGGCAGACAUUGCUAAUCAAUCUCAGCACAGUUUCCAACCACAGUCAUAGAACAUUUGCCACAAAGGCCCUGGACUCUUGCGGUCGCACUAGUGUGGAAUUCUCGGGUGUCAAGG
B5: ENSMUSG00000058297.294|Spock2|77:82 (ssRNA)
RNA: GGGAGUUCUACAGUCCGACGAUCGCUUCGAUAUCCGCAUGCUAAGAGAGAAUGAGAGAGAAUGAGAGAGAGAAUACCCGAGGGCCACCCUGAUGCCCAGGAAGAGUGAGGGCAGCCCCCACACACGUGGAAGAGGCUGGGCAGCUAGCUACUGGGGACCUUGUGCUGAGGCUUCCAGGACAAAGCCCCAGUCUGGCUCUCCCCCAGCCUCUCAGGGGCACUGGCUGGUCACAUCCACUGAGUAUUGAUCGGUUGGACUUUAGGGAAGAGCCUCCUCCUUCCCAUUCCUUUCUGCCACCCUGGACUCUUGCGGUCGCACUAGUGUGGAAUUCUCGGGUGUCAAGG
B6: ENSMUSG00000058297.291|Spock2|95:100 (ssRNA)
RNA: GGGAGUUCUACAGUCCGACGAUCGCUUCGAUAUCCGCAUGCUAAGAGAGAGAGAGAAAGAGAGAGAGAAUGAGAGAGAAUGAGAGAGAGAAUACCCGAGGGCCACCCUGAUGCCCAGGAAGAGUGAGGGCAGCCCCCACACACGUGGAAGAGGCUGGGCAGCUAGCUACUGGGGACCUUGUGCUGAGGCUUCCAGGACAAAGCCCCAGUCUGGCUCUCCCCCAGCCUCUCAGGGGCACUGGCUGGUCACAUCCACUGAGUAUUGAUCGGUUGGACUUUAGGGAAGAGCCUCCUCCUUCCCAUUCUCUUGCGGUCGCACUAGUGUGGAAUUCUCGGGUGUCAAGG
B7: ENSMUSG00000058297.292|Spock2|89:94 (ssRNA)
RNA: GGGAGUUCUACAGUCCGACGAUCGCUUCGAUAUCCGCAUGCUAAGAGAGAAAGAGAGAGAGAAUGAGAGAGAAUGAGAGAGAGAAUACCCGAGGGCCACCCUGAUGCCCAGGAAGAGUGAGGGCAGCCCCCACACACGUGGAAGAGGCUGGGCAGCUAGCUACUGGGGACCUUGUGCUGAGGCUUCCAGGACAAAGCCCCAGUCUGGCUCUCCCCCAGCCUCUCAGGGGCACUGGCUGGUCACAUCCACUGAGUAUUGAUCGGUUGGACUUUAGGGAAGAGCCUCCUCCUUCCCAUUCCUUUCCUCUUGCGGUCGCACUAGUGUGGAAUUCUCGGGUGUCAAGG
B8: ENSMUSG00000061578.830|Ksr2|59:63;101:105;176:180 (ssRNA)
RNA: GGGAGUUCUACAGUCCGACGAUCGCUUCGAUAUCCGCAUGCUAAUAGAAACAGCAUUCUGGCUCACAGUUUCAAAGGGCUCAGUCCAUAGCUGCCUGACUCACACAUUCUAGGCCUUUCUUGAGGCAAGUGUUCAUCAUGAUACACACAGGGUGAGGAGGAGUUUCUUCAUGGCAAACAGGAAGCAAAGAGCAAUACAGGAAAAGGUCAGGGGUGAGAACACACAUUGCCACUUCCUCCAGCUAGGACCUUUGAGCAUCACAUUGUGAAGCCAUCCAGGGACUUGGGGGUUAGGUCAGAGGUACUCUUGCGGUCGCACUAGUGUGGAAUUCUCGGGUGUCAAGG
B9: ENSMUSG00000032194.214|Kank2 (ssRNA)
RNA: GGGAGUUCUACAGUCCGACGAUCGCUUCGAUAUCCGCAUGCUAUUGUUGUUGUUUCUUUGUUUCUUUUCUUCAUAAAGAAGAAAAAGGAAACAACUUCUAGAUGUGCCUUGCGAUAGGGAGGACUUUGUCCUCUCAAGUCUCCCUGUCGUAUCCAGAUCACAGCUGAACCCACUGGGCCUUGGCGCCAAACCUCAGCAGGGCAGCAUUGAGACUCAUGGACUAAAGGAAAGUGUUCACUCUUCUAGACAAGUGGGUCUCUUGGUUUGAUGGAGUCUUACUCCGCUUGAGUUUUGUAGAAGGGGCUCUUGCGGUCGCACUAGUGUGGAAUUCUCGGGUGUCAAGG
B10: ENSMUSG00000029636.67|Wasf3|73:79;237:241 (ssRNA)
RNA: GGGAGUUCUACAGUCCGACGAUCGCUUCGAUAUCCGCAUGCUACCAUCCUGAUUUGGUGGGCUUGCCACGUAUCUGCGCAGCUGCCCCACGUCAGCUCUCUGCAAGAUCACUGGCACACACACUCAGUGAUGUCUUCCAACCAGUGGGUGAUACGUUUUCCUGUUUCUUCCCUUUGCAAAUUGAAUUCCAGGUAGAUAUGGUUGUAGAGGGGAAAGUUUAACAAAUCAGAAUGAAAUGUUUGUCUGUUUGCACACUGGGCCUGGUGGCCUCCAAGGAAAACACAACGAUCGUUUGCUUUCUCUCUCUUGCGGUCGCACUAGUGUGGAAUUCUCGGGUGUCAAGG
B11: ENSMUSG00000061578.1419|Ksr2|3:7;229:233 (ssRNA)
RNA: GGGAGUUCUACAGUCCGACGAUCGCUUCGAUAUCCGCAUGCUAAUCAUACAUCUUGAUUCUCCAUUUUCCUUCUGGACCACAUGUCUCUUCCUUUUCCUUUUUAGAUCUGUCUUGCUCUCUGUCUCUCUCACUCAUUGCCAACAUGUUGCUGGGAAAGAAUAUUUGAUUUAGAUGCCAAUCAGGAAGGCAAGUAGGAUGGAUGGAUGAGUGAGUGGAUAGGUAGGUAUAUAAAUGGAUGGAUGGGUGAUGGAUGGGUAAAUGAAUGGAUAGCAUACUGAAUGAAUGGAUGAUGGAUGAAUGGACUCUUGCGGUCGCACUAGUGUGGAAUUCUCGGGUGUCAAGG

Molecular target: TDP-43 (Homo sapiens, UniProt Q13148 1-414)
Sequence (Q13148 whole entry): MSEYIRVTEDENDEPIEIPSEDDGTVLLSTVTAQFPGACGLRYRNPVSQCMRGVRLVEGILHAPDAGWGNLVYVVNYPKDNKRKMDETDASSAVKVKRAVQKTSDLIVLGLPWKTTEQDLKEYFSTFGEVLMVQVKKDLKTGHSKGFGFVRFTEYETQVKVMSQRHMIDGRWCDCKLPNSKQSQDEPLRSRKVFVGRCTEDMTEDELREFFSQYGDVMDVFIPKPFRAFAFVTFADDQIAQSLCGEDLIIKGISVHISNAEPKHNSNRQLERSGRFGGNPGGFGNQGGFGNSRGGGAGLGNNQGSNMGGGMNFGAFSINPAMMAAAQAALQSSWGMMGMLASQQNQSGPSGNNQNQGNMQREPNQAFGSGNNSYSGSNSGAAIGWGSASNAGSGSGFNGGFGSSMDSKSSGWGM
Assay: RNA Bind-n-Seq with designed 260-mer pool; 25 mM Tris-HCl, 150 mM KCl, 3 mM MgCl2, BSA (printed 500 mg/mL), 20 units/mL SUPERase IN; pH not stated; 500 nM RNA pool, 1 h, 4 C; TDP-43 5, 50, 500 nM; high values mean tight binding
Settings: protein: recombinant; tags: SBP (GST cleaved off with PreScission; pGEX-GST-SBP)
In short: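 Streptavidin beads captured recombinant SBP-tagged TDP-43 at 5, 50 or 500 nM, and the beads were incubated for 1 h at 4 °C with 500 nM of an in vitro-transcribed pool of 260-nt 3′ UTR oligos in 25 mM Tris-HCl, 150 mM KCl, 3 mM MgCl2, BSA and SUPERase IN. After washing, bound RNA was eluted with biotin, reverse transcribed, PCR-amplified and sequenced. Binding is reported as R, the mapped-read-normalized abundance of each oligo in the bound sample divided by its abundance in the input. Two independent protein batches served as duplicates.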

| Binder | binding signal |
| --- | --- |
| B1 | 1.2 R (bound/input frequency ratio) |
| B2 | 0.077 R (bound/input frequency ratio) |
| B3 | 0.444 R (bound/input frequency ratio) |
| B4 | 1.12 R (bound/input frequency ratio) |
| B5 | 2.62 R (bound/input frequency ratio) |
| B6 | 8.71 R (bound/input frequency ratio) |
| B7 | 5.57 R (bound/input frequency ratio) |
| B8 | 0.325 R (bound/input frequency ratio) |
| B9 | 0.273 R (bound/input frequency ratio) |
| B10 | 1.65 R (bound/input frequency ratio) |
| B11 | 2.26 R (bound/input frequency ratio) |
